This is part of a sample that, as a whole, favours compounds with a hit. Of some 79,000 tested, about 15% had one in any assay. Active and inactive are the calls of the source. Cut-off read from the data, not from the text of the source: active = growth inhibition above about 70%; inactive = the rest.
Key:
[1] = NCI Yeast Anticancer Drug Screen. Data for the rad50 strain (AID 155);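 note: 0% = growth of vehicle-only cultures of the same strain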; conditions: S. cerevisiae rad50 strain growth inhibition; at 50.0 µM; hits give high values
Outline: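 Cells are treated with compound, grown, and their growth is then scored against vehicle-only cultures of the same repair-deficient yeast strain.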

[2] = NCI Yeast Anticancer Drug Screen. Data for the mec2-1 strain (AID 157); conditions: S. cerevisiae mec2-1 strain, at 50.0 µM, hits give high values
Outline: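 Strain: mec2-1 (DNA repair/cell cycle alteration). Compound exposure, then growth measured; inhibition expressed relative to vehicle.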

[3] = NCI Yeast Anticancer Drug Screen. Data for the sgs1 mgt1 strain (AID 161);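 note: 0% = growth of cultures given vehicle only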; conditions: S. cerevisiae sgs1 mgt1 strain, at 50.0 µM, hits give high values
Outline: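 Test agents were incubated with a DNA-repair-mutant yeast strain. Growth was then read and compared against vehicle-treated controls.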

[4] = NCI Yeast Anticancer Drug Screen. Data for the cln2 rad14 strain (AID 165);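 note: 0% = growth equal to vehicle treated cultures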; conditions: S. cerevisiae cln2 rad14 strain, at 50.0 µM, hits give high values
Outline: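 Compounds are applied to the cln2 rad14 yeast strain, and growth is then compared with that of vehicle-treated cultures to give inhibition.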

[5] = NCI Yeast Anticancer Drug Screen. Data for the bub3 strain (AID 167); conditions: S. cerevisiae bub3 mutant strain, at 50.0 µM, hits give high values
Outline: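 Part of a panel of yeast mutants defective in DNA damage repair or cell cycle regulation. Each strain is grown with compound, and inhibition is calculated relative to solvent-treated cultures.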

[6] = NCI Yeast Anticancer Drug Screen. Data for the mlh1 rad18 strain (AID 175); conditions: S. cerevisiae mlh1 rad18 strain growth inhibition; at 50.0 µM; hits give high values
Outline: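 Read-out is yeast growth inhibition, calculated against vehicle-only controls. The compound was applied to a strain engineered with DNA damage repair alterations.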

Measured: growth inhibition

CC(=O)CC(C)=O.CC(=O)CC(C)=O.CC(=O)CC(C)=O.[La]
inactive: [1] 27.8% | [2] 1.35% | [3] 12.2% | [4] 19.1% | [5] -4.6% | [6] 1.15%

ClCCN(CCCl)CC(Cl)COc1cccc2ccccc12 (stereo unspecified)
inactive: [1] 12.2% | [2] 11.6% | [3] 31.5% | [4] -1.6% | [5] 25.2% | [6] 30.4%

Cc1ccc([Se][Se]c2ccc(C)cc2)cc1
inactive: [1] 55.5% | [2] 10.7% | [3] 35.6% | [4] 30.1% | [5] 41% | [6] 43%

CCOC(=O)/C=C1/C=C(C)CC(C)(C)C1 (tested in a mixture with another compound)
inactive: [1] -0.3% | [2] -58.7% | [3] -9.1% | [4] -40.5% | [5] 19% | [6] 1.7%

O=C(O)c1cccc([As]=[As]c2cccc(C(=O)O)c2)c1 (stereo unspecified)
active: [4] 83.2%
inactive: [1] 8.4% | [2] -9.35% | [3] -8.75% | [5] -65.3% | [6] 1%

CCC(C)(Cl)c1ccccc1 (stereo unspecified)
inactive: [1] -11.7% | [2] -21.6% | [3] -13.6% | [4] -0.4% | [5] -21.4% | [6] -14.1%

COc1ccc(NC2=C(C)C(=O)C3=C(C2=O)[C@H](COC(N)=O)[C@]2(OC)[C@@H]4N[C@@H]4CN32)cc1
active: [1] 81.7% | [2] 79.7% | [3] 74.8% | [4] 71.6% | [6] 73.7%
inactive: [5] 69.4%

[C-]#[O+].[C-]#[O+].[C-]#[O+].[CH3][Sn]([c]1ccccc1)[c]1ccccc1.[W].[c-]1[c-][c-][cH-][c-]1
active: [1] 98.2% | [2] 99.3% | [3] 98.5% | [4] 97.5% | [5] 99.3% | [6] 97.5%

O=C(O)c1c(Cl)n(Cc2cc(Cl)ccc2Cl)c2ccccc12
inactive: [1] 4.5% | [2] 14.3% | [3] 19.9% | [4] 19.9% | [5] 11.3% | [6] 22.2%

N#CNC(N)=S
inactive: [1] -13.8% | [2] -10.3% | [3] -10.3% | [4] -8.7% | [5] -14.3% | [6] -8.35%

CCC[As](=O)(O)CC[As](=O)(O)CCC
inactive: [1] 15.8% | [2] 34.2% | [3] 59.3% | [4] -3.05% | [5] 0.8% | [6] 14.4%

O=C(O)C(O)(c1ccccc1)c1ccco1 (stereo unspecified)
inactive: [1] 12.8% | [2] 1.8% | [3] -5.25% | [4] 21.3% | [5] -28.9% | [6] 12.7%

CCCCOCN(CCc1ccccc1)COCCCC
inactive: [1] 15.7% | [2] 5.8% | [3] 24.2% | [4] 19.2% | [5] 10.2% | [6] 25.6%

CCNC(=O)Oc1c(Cl)cc(S(=O)(=O)F)cc1Cl
inactive: [1] 43.6% | [2] 22.8% | [3] 32.1% | [4] 12.5% | [5] 16% | [6] 26.4%

CN(C)c1ccc(N=Nc2ccc([As](=O)(O)O)cc2)cc1
inactive: [1] -23.1% | [2] -10.6% | [3] -11.8% | [4] -35.1% | [5] -5.15% | [6] -0.4%

CC(=O)[O][Hg][c]1cc[c]([Hg])s1
active: [1] 99.5% | [2] 99.3% | [3] 99.5% | [4] 99.3% | [5] 99% | [6] 99.2%

COc1cc(C(O)CN)cc(OC)c1OC (stereo unspecified)
inactive: [1] -12.9% | [2] 2.2% | [3] -6.55% | [4] -7.35% | [5] -3.35% | [6] -6.8%

CCOP(=O)(OCC)/C(C#N)=C/c1cnc(C)[nH]1
inactive: [1] -52.4% | [2] 24% | [3] -36% | [4] 26.4% | [5] 16.1% | [6] -5.55%

CCCOC(=O)c1ccccc1N
inactive: [1] 6.05% | [2] -1.25% | [3] -1.55% | [4] -16.9% | [5] -4.75% | [6] -19.4%

NNN1CCN(N)CC1
inactive: [1] 11.1% | [2] -12.2% | [3] 6.35% | [4] -8.35% | [5] 17.1% | [6] 4.35%

CCC(=O)OC1(c2ccccc2)CCN(CCC(=O)c2ccccc2)CC1
inactive: [1] 45.5% | [2] 28.4% | [3] 36.8% | [4] 19.2% | [5] 36.8% | [6] 25.9%

Reference: PubChem BioAssay (NCI)
